Experimental data as given in the supplement of paper PMC12297408.
Counter-ions that a name gives are not always drawn. The whole screen tested about 1,300 compounds, of which about 40 (3%) showed activity. The entries come from a sample that favours actives as a whole. Values without a mark were called inactive.

System: Plasmodium falciparum NF54/iGP1_RE9H ulg8 stage V gametocytes
Experiment: gametocyte viability (luciferase signal relative to DMSO control) (% of DMSO control); higher = less gametocytocidal activity, active = 50 or less
Settings: exposure time: 72 h
Summary of the method: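 Stage V gametocytes of the NF54/iGP1_RE9Hulg8 line (day 12; ~2.5% gametocytemia, 3% hematocrit), in medium containing 0.5% Albumax II, were dispensed into 96-well plates with compounds spotted in nanolitre volumes from 10 mM DMSO stocks, for final concentrations of 10 µM or 1 µM in a single well each. After 72 h at 37 °C, 90 µl from each well was combined with 10 µl D-luciferin (30 mg/ml), and luminescence was measured on an IVIS Lumina II. Viability was expressed against the mean of the DMSO vehicle wells on the same plate.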

| Compound | gametocyte viability (concentration: 1 µM) | gametocyte viability (concentration: 10 µM) |
| --- | --- | --- |
| COc1ccc2[nH]c([S+]([O-])Cc3ncc(C)c(OC)c3C)nc2n1 (configuration not stated) [Tenatoprazole] | 90.8 | 79.8 |
| Cc1c(C)c2c(c(C)c1O)CCC(C)(COc1ccc(CC3SC(=O)NC3=O)cc1)O2 (stereo not drawn) [Troglitazone] | 81.7 | 76.3 |
| CC(=O)Oc1cc(C(F)(F)F)ccc1C(=O)O [Triflusal] | 82.3 | 87.1 |
| CC1(C)O[C@@H]2C[C@H]3[C@@H]4C[C@H](F)C5=CC(=O)C=C[C@]5(C)[C@H]4[C@@H](O)C[C@]3(C)[C@]2(C(=O)CO)O1 [Flunisolide] | 87.5 | 88.9 |
| COc1cc(C(=O)N2CCOCC2)cc(OC)c1OC [Trimetozine] | 81.7 | 80.2 |
| COc1ccc2[nH]cc(CCNC(C)=O)c2c1 [Melatonin] | 80.2 | 85.4 |
| CCCC1C(=O)N2C(N(C)C)=Nc3ccc(C)cc3N2C1=O (configuration not stated) [Azapropazone] | 89.5 | 87.5 |
| CCOC(=O)C1=C[C@]2(CC)CCCN3CCc4c(n1c1ccccc41)[C@@H]32 [Vinpocetine] | 86.2 | 87.6 |
| Cc1cccc(C)c1NC(=O)C(C)N (configuration not stated) [Tocainide hydrochloride] | 91.8 | 90.2 |
| Oc1c(Cl)cc(Cl)c2cccnc12 [Chloroxine] | 83.4 | 84.2 |
| CC[N+](CC)(CC)CCC(O)(c1ccccc1)C1CCCCC1 (configuration not stated) [Tridihexethyl chloride] | 95.7 | 100 |
| CCCc1nn(C)c2c(=O)[nH]c(-c3cc(S(=O)(=O)N4CCN(C)CC4)ccc3OCC)nc12 [Sildenafil] | 90.3 | 70.6 |
| C[C@H](CCC(=O)O)[C@H]1CC[C@H]2[C@@H]3C(=O)C[C@@H]4CC(=O)CC[C@]4(C)[C@H]3CC(=O)[C@]12C [Dehydrocholic acid] | 95.4 | 93.6 |
| Cc1ncc(C[n+]2csc(CCO)c2C)c(N)n1 [Thiamine hydrochloride] | 94 | 89.4 |
| COC1=CC(=O)C[C@@H](C)[C@]12Oc1c(Cl)c(OC)cc(OC)c1C2=O [Griseofulvin] | 89.3 | 84.6 |
| O=C1OC(CN2CCOCC2)CN1/N=C/c1ccc([N+](=O)[O-])o1 (configuration not stated) [Furaltadone hydrochloride] | 89.7 | 93.4 |
| CN(C)CCOC(c1ccccc1)c1ccccc1.Cn1c(=O)c2[nH]c(Cl)nc2n(C)c1=O [Dimenhydrinate] | 89 | 94 |
| CCOC(=O)C1=C(COCCN)NC(C)=C(C(=O)OC)C1c1ccccc1Cl (configuration not stated) [Amlodipine] | 82.2 | 63.1 |

| Compound | gametocyte viability (concentration: 1 µM) | gametocyte viability (concentration: 10 µM) |
| --- | --- | --- |
| CCCCCNC(=N)N/N=C/c1c[nH]c2ccc(OC)cc12 [Tegaserod maleate] | 88.4 | 6.12 (active) |
| Cc1cccc(Nc2ccccc2C(=O)O)c1C [Mefenamic acid] | 94 | 94.6 |
| CN1CCN(CCCN2c3ccccc3Sc3ccc(S(=O)(=O)N(C)C)cc32)CC1 [Thioproperazine dimesylate] | 81.7 | 52.8 |
| CCOC(=O)O[C@]1(C(=O)COC(=O)CC)CC[C@H]2[C@@H]3CCC4=CC(=O)C=C[C@]4(C)[C@H]3[C@@H](O)C[C@@]21C [Prednicarbate] | 91.7 | 90.6 |
| Nc1ccccc1S(N)(=O)=O [2-Aminobenzenesulfonamide] | 98 | 95.8 |
| c1ccc(CNc2ncnc3nc[nH]c23)cc1 [Aminopurine, 6-benzyl] | 69.7 | 43.9 (active) |
| CC(C)NCC(O)c1ccc(NS(C)(=O)=O)cc1 (stereo not drawn) [Sotalol hydrochloride] | 83.1 | 92.1 |
| COc1ccc(CCN(C)CCCC(C#N)(c2ccc(OC)c(OC)c2)C(C)C)cc1OC (configuration not stated) [Verapamil hydrochloride] | 91.8 | 99.3 |
| S=c1[nH]cnc2nc[nH]c12 [Mercaptopurine] | 82.1 | 84.9 |
| Cc1ccccc1C(OCCN(C)C)c1ccccc1 (configuration not stated) [Orphenadrine hydrochloride] | 84.4 | 87.5 |
| NC(=O)N/N=C/c1ccc([N+](=O)[O-])o1 [Nitrofural] | 90.1 | 89.1 |
| Cc1cc(-n2c(=O)[nH]c(=O)n(C)c2=O)ccc1Oc1ccc(SC(F)(F)F)cc1 [Toltrazuril] | 86.4 | 84.2 |
| CCc1ccc(CCOc2ccc(CC3SC(=O)NC3=O)cc2)nc1 (configuration not stated) [Pioglitazone] | 86 | 88.2 |
| C#Cc1cccc(Nc2ncnc3cc(OCCOC)c(OCCOC)cc23)c1 [Erlotinib] | 70.7 | 37.2 (active) |
| CCCCCCC[N+](CC)(CC)CCCCc1ccc(Cl)cc1 [Clofilium tosylate] | 97.3 | 47.8 (active) |
| COc1cccc(OC)c1C(=O)N[C@@H]1C(=O)N2[C@@H]1SC(C)(C)[C@@H]2C(=O)O [Methicillin sodium] | 83.4 | 83.1 |
| CCOC(=O)[C@H](CCc1ccccc1)N[C@@H](C)C(=O)N1Cc2ccccc2C[C@H]1C(=O)O [Quinapril HCl] | 98.4 | 98.4 |
| CN(C)CC/C=C1/c2ccccc2COc2ccc(CC(=O)O)cc21 [Olopatadine hydrochloride] | 77.9 | 86.5 |
